In the library only some 3.6% were active in any assay of this set; here they are far more common.
mHTT CaM bind – inhibitors of human mutant huntingtin-calmodulin interaction; P42858; AlphaScreen His-mHTT/GST-CaM binding, luminescence; inhibition, % at 15 µM; 190,000 tested, 3.6% active; AID 1671202;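 further: 0% = both proteins with DMSO and 100% = one protein alone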
Pf apPOL block – Pf-apPOL DNA polymerase inhibition; inhibition, % at 10 µM; 210,000 tested, 0.25% active; Recombinant Pf-apPOL, molecular beacon fluorescence, 1.5 h; AID 1794808
The depositor's hits bear a star; i = inactive; . = no result shown; + = active, no number. No stated cut-off is given here; in the data, active means inhibition above about 50%; inactive means the rest.

SMILES	mHTT CaM bind	Pf apPOL block
C=CCOc1ccc(C(=O)Nc2ccccn2)cc1	-7	-5
O=C(Nc1ccc2c(c1)OCO2)N1CCC2(CC1)Nc1cc(F)ccc1-n1cccc12	68*	-3
Cc1[nH]c2ccccc2c1C(C[N+](=O)[O-])c1cc(Cl)c2c(c1)OCO2 (stereo unspecified)	62*	1
CCOc1ccccc1Nc1cc(C)nc2c(C)cccc12	-8	-2
C1=CC2CC1CC21COC(c2ccc3oc4ccccc4c3c2)OC1 (stereo unspecified)	-17	.
CC(=O)Nc1ccc(Nc2ncc([N+](=O)[O-])cc2[N+](=O)[O-])cc1	8	7
COc1ccc(C=O)cc1OCc1ccc([N+](=O)[O-])cc1	4	-1
CCCc1nn(-c2ccccc2C)c(C(C)C)c1C(=O)O	1	-3
Cc1oc2ccc(OCc3cccc(F)c3)cc2c1C(=O)O	10	56*
O=C1C=CC(=O)C(C2=C3C(=O)N(CCc4ccccc4)CC(=O)N3CCC2)=C1	80*	-5
CC1(C)CCC2=C(C1=O)C(c1ccc(O)cc1)C1=C(CCC(C)(C)C1=O)O2	3	-4
Cn1c(N2CCC(C(=O)N3CCC(Cc4ccccc4)CC3)CC2)cc(=O)n(C)c1=O	75*	-2
Cn1nc(C(=O)NCc2ccc3c(c2)OCO3)c2c1CCN(C(=O)c1cccs1)C2	11	0
O=C(c1ccccn1)N1CCCC2(C1)Nc1ccccc1NC2=NCc1ccccc1 (stereo unspecified)	45	-9
COc1ccc(-c2cc3n(n2)CCCN(C(C)=O)C3)cc1	-5	-6
Cc1cc(NC(=O)c2ccc(Cl)cc2[N+](=O)[O-])no1	0	1
Cc1cc(C)cc(C(=O)NC2CCN(c3ccccc3)C2=O)c1 (stereo unspecified)	-3	-5
COc1ccc(-c2nc(-c3ccc(F)cc3)c[n+]3ccc4cc(OC)c(OC)cc4c23)cc1OC	78*	.
COc1ccc(C2CC(C(F)(F)F)n3ncc(C(=O)N(C)Cc4ccccc4)c3N2)cc1OC (stereo unspecified)	48	-10
COc1ccc(-c2nc(NCc3ccccc3)c3ccccc3n2)cc1OC	14	-1
Cc1[nH]c2ccccc2c1C(C[N+](=O)[O-])c1ccc2c(c1)OCO2 (stereo unspecified)	75*	4
COc1cccc(Nc2nnc(-c3cc4cc(OC)ccc4oc3=O)s2)c1	7	-1
O=C(NCCCn1ccnc1)C(=O)Nc1ccc2c(c1)OCCO2	-3	-2
Cc1cc(C)n(CCNC(=O)C(C)n2nc(-c3ccc(F)cc3)ccc2=O)n1 (stereo unspecified)	6	-8
C=CCOc1ccccc1CNc1ccccc1F	-87	3
SMILES	mHTT CaM bind	Pf apPOL block
CCc1ccc(-n2c(SCC(=O)NC(C)CC)nc3n[nH]c(C)c3c2=N)cc1 (stereo unspecified)	91*	-3
Cc1ccc(-n2nc3c(c2NC(=O)CCc2ccccc2)CS(=O)(=O)C3)c(C)c1	4	-2
Cc1cc(C)cc(NC(=O)c2cccc([N+](=O)[O-])c2)c1	1	-5
OC[C@@H]1[C@@H](c2ccc(F)cc2)C(c2ccc(F)cc2)=NN1c1ccccc1	89*	-6
O[C@H]1C[C@H](c2ccccc2)N(CC2CCCCC2)C[C@@H]1n1cc(C2CC2)nn1	93*	-2
COc1ccc(C2=NN3C(C2)c2cc(Cl)ccc2OC3(C)C)cc1 (stereo unspecified)	38	-16
CN1C(=O)c2ccc(C(=O)Nc3cc(Cl)ccc3O)cc2C1=O	7	0
O=C1CCC(=O)N1c1ccc(Nc2ccc3c(c2)CCC3)c([N+](=O)[O-])c1	74*	-14
CC1=C(Br)C(=O)c2ccccc2C1=O	17	-4
O=[N+]([O-])c1ccc(C2Nc3cc(Cl)cc(Cl)c3C3C=CCC32)cc1 (stereo unspecified)	60*	-5
COC(=O)c1cccc(NC(=O)c2nc(C)n(C3CCN(C(C)=O)CC3)c2C)c1	13	-2
CCOC1=NN(c2ccc([N+](=O)[O-])cc2)C(=O)/C1=C/c1cccc(Cl)c1Cl	65*	-15
COc1cc(C2Oc3ccccc3C3CC(c4ccccc4)=NN32)cc(OC)c1OC (stereo unspecified)	-5	.
O=C(NC1CCCC1)c1nn2c(c1Cl)NC(c1ccco1)CC2C(F)(F)F (stereo unspecified)	7	-4
CCN(CC)c1nc(C(=O)N2CCCC2)nc2nc(C)cc(C)c12	-10	-4
C=CCN1C(=O)C(=O)C(=C(O)c2ccc(Br)cc2)C1c1ccc([N+](=O)[O-])cc1 (stereo unspecified)	14	-2
CC1C(=O)N(Cc2cn(Cc3ccco3)nn2)CCS(=O)(=O)N1Cc1ccc(-c2ccccc2C(F)(F)F)cc1 (stereo unspecified)	68*	-3
COc1ccc(C(=O)N2CCN=C2N2CCN(c3cccc(Cl)c3)CC2)cc1	85*	0
COc1ccc(Cl)cc1NC(=O)c1cnn2c(C(F)(F)F)cc(-c3ccco3)nc12	1	5
O=C(Nc1ccc(F)c(F)c1)C(NS(=O)(=O)c1cccs1)c1ccccc1 (stereo unspecified)	-2	-1
CC(=O)Nc1ccc(SCCCC(=O)Nc2cccc(C)n2)nn1	-5	-3
FC(F)(F)c1ccc(N2CCN(Cc3cc(Cl)cc4c3OCOC4)CC2)nc1	.	-5
CCOC(=O)c1cccc(NC(=O)N2CCC3(CC2)Nc2ccccc2-n2cccc23)c1	66*	-5
CCCn1cc2c3c(cccc31)CN(C(=O)c1ccccc1OC)CC2	58*	-5
Clc1ccc(Nc2nc(-c3cccnc3)cs2)cc1	0	-3
SMILES	mHTT CaM bind	Pf apPOL block
COc1ccccc1C1=NOC(C(=O)NCc2cccnc2)C1 (stereo unspecified)	-9	0
CCOc1ccc(S(=O)(=O)N=C(Nc2ccccn2)c2ccccc2)cc1	4	2
CCn1ccc2sc(C)c(C(=O)N3CCCCC3)c2c1=O	8	0
CCN(CC)C(=O)Oc1ccc2c(-c3cc4cccc(OC)c4oc3=O)cc(=O)oc2c1	-2	-4
COc1cc(C(CCN2CCCC2)c2c(OC)cc(OC)c3c(-c4ccccc4)cc(=O)oc23)cc(OC)c1OC (stereo unspecified)	58*	-20
NS(=O)(=O)c1ccc(NC(=O)CC(CC(=O)O)c2ccccc2)cc1 (stereo unspecified)	.	4
COc1ccc(Cl)cc1NC(=O)C1CCN(C(=O)c2ccc(F)cc2)CC1	3	-5
C=CCSc1nnc2c(n1)OC(/C=C/c1ccco1)Nc1ccccc1-2 (stereo unspecified)	30	-8
O=C(NCC1(CO)CC1)NC(c1ccccc1)c1ccccc1	-7	-8
COc1ccccc1CNS(=O)(=O)c1ccc(OC)c(OC)c1	-2	-6
CCc1ccccc1S(=O)(=O)N1CCCC1C(=O)NCCc1csc(C)n1 (stereo unspecified)	-6	-6
COc1cc(/C=C2\C(=O)ON=C2C)ccc1OCc1ccccc1F	41	-4
Cc1ccc(C)n1-c1ccc(C(=O)ON2C(=O)CCC2=O)cc1	.	82*
COc1ccc(C(C[N+](=O)[O-])c2c(O)cc(C)oc2=O)cc1 (stereo unspecified)	6	1
Cc1cccc(-n2nc3c(c2NC(=O)/C=C/c2ccccc2)CSC3)c1C	94*	4
Nc1cccc(Oc2c(F)c(F)c(Oc3cccc(N)c3)c(F)c2F)c1	42	-6
Cc1cc(C)c(S(=O)(=O)NCCC2CCN(C(=O)c3ccc(F)cc3)CC2)cc1C	56*	1
CCCCC1=NN(C(=O)c2cccc(Cl)c2)C(O)(C(F)(F)F)C1 (stereo unspecified)	-9	57*
Cc1ccc(-n2nc3c(c2NC(=O)C(C)C)CSC3)c(C)c1	4	-9
O=c1oc2ccc(Cl)cc2n1CNc1ccccc1	6	-20
CCc1ccc(OCCNc2cc(N3CC(C)NC(C)C3)ccc2[N+](=O)[O-])cc1 (stereo unspecified)	100*	-1
CN1C(=O)C2(NN=C(c3ccccc3)S2)c2cc(Br)ccc21 (stereo unspecified)	100*	-3
CCc1ccc(C(Nc2ccccn2)c2ccc3cccnc3c2O)cc1 (stereo unspecified)	97*	-2
CS(=O)(=O)N1CCC(C(=O)NCCCN2CCN(c3ccccc3)CC2)CC1	-13	-10
